Bioassay records as filed in PubChem BioAssay.
A selection: hits, their analogues and other compounds. The true share with any hit is near 2.2%.
MEX-5 binding: MEX-5 zinc finger RNA-binding disruptors – biochemical, C. elegans, fluorescence polarization, MLPCN library, primary screen. Zinc finger protein mex-5 (Caenorhabditis elegans), Q9XUB2. MEX-5/FITC-TCR2 RNA binding; active compounds read low. activity score (negative = inhibition of binding), % at 10 µM. 0.38% of 300,000 active;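 active = inhibition past about -25% in most replicates, and total fluorescence under double the plate's negative control median, limit read from the data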
JMJD2C inh: inhibitors of GASC-1 histone demethylase, primary screen, biochemical, fluorescence, DELFIA europium | Lysine-specific demethylase 4C (Homo sapiens), Q9H3R0 | GST-JMJD2C(1-420) H3K9me3 demethylation | inhibition, % at 2.35 µM | 0.069% of 330,000 active;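 active = more than half of a compound's replicate wells show inhibition beyond 50%, single wells judged on their own value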;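 note: signal counts dimethyl H3K9 product captured on neutravidin plate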
Target sequence (Q9H3R0 1-420 limits assumed): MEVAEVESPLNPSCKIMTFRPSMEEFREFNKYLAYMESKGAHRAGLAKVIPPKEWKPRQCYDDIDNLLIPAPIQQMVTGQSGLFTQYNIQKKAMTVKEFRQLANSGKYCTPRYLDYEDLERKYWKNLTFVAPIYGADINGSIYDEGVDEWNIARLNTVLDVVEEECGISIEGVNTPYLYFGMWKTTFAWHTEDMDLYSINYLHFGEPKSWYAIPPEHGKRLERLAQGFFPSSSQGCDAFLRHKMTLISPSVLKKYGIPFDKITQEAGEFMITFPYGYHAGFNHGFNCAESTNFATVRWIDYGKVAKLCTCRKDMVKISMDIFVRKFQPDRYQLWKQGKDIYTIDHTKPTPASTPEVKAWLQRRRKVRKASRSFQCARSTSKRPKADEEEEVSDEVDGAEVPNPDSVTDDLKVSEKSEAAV
HTR2A ag: mouse Htr2a agonists via beta-arrestin recruitment, primary screen, cell-based, luminescence; 5-hydroxytryptamine receptor 2A (Mus musculus), P35363; CHO-K1 mHTR2A beta-arrestin complementation; percent of 30 µM serotonin response; activation, % at 7.6 µM; 0.66% of 360,000 active; AID 624169, 2012;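 active = activation above a run cutoff, the mean activation of all tested compounds plus 3 SD, cut at about 14% in these data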
V-ATPase pH: regulators of yeast V-ATPase proton pumping, primary screen, pHLuorin cytosolic pH fluorescence; 0.37% of 350,000 active; response, % at 10 µM; S. cerevisiae; in the data active = response mostly above about 7.3%, no sharp cut-off; inactive = mostly below about 5.4%; note: actives read high
Exocytosis inh: LAMP-1 surface exposure blockers, TALL-104 cells – cell-based, flow cytometry, MLPCN library, primary screen | TALL-104 LAMP-1 surface exposure; cells stimulated with thapsigargin and PMA | inhibition, % at 10 µM | 0.66% of 360,000 active;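 active = inhibition above about 55%, limit read from the data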
VLA-4 inh: inhibition in human VLA-4 binding assay, primary screen, VLA-4 allosteric modulator project, MLPCN library, flow cytometry, VLA-4 expressing cells | inhibition, % (about 7 µM as worked out from the volumes in the protocol) | Integrin alpha-4 (Homo sapiens), P13612 | ligand binding flow cytometry | 0.2% of 330,000 active; in the data active = inhibition above about 50%
MOR ag counter: OPRM1 agonists via beta-arrestin recruitment, confirmation, counter-screen for mouse HTR2A agonist project, cell-based, luminescence, single concentration. shares compounds with HTR2A ag. U2OS OPRM1 beta-arrestin PathHunter; DMSO 0%, DAMGO 9.3 µM 100%. activation, % at 9.3 µM. 5.3% of 2,300 active. AID 624380, 2012;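 active = mean activation above the mean of DMSO-only wells plus 3 SD, cut at about 0.5% in these data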
m5-HT2A ag conf: mouse HTR2A agonists, beta-arrestin recruitment, confirmation, cell-based, luminescence, CHO-K1 PathHunter, triplicate | shares compounds with HTR2A ag | AID 624381, 2012 | activation, % at 7.6 µM | 19% of 2,300 active | DMSO 0%, 30 µM serotonin 100%;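 active = mean activation across triplicates above the hit threshold derived in the original primary screen, cut at about 15% in these data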
Numbers stand for hits; - = inactive; . = no result given.

SMILES	MEX-5 binding	JMJD2C inh	HTR2A ag	V-ATPase pH	Exocytosis inh	VLA-4 inh	MOR ag counter	m5-HT2A ag conf
CN(Cc1ccccc1)CC(O)COc1ccc(CNCCOc2cccnc2)cc1 (stereo not given)	-	-	18	-	-	-	-	38
O=C(COC(=O)c1ccc(O)cc1)c1ccc2c(c1)OCCO2	.	.	-	-	-	.	.	.
O=C(NCc1ccccc1)C(c1ccc(C(F)(F)F)cc1)n1c(=O)c(-c2ccco2)nc2ccccc21 (stereo not given)	.	.	-	.	-	.	.	.
Cc1ccc(NC(=O)CSc2nc(N)cc(=O)[nH]2)cc1S(=O)(=O)N1CCCCCC1	.	-	15.7	-	-	-	-	-
CCc1ccc(C2NC(=S)NC3=C2C(=O)N(c2ccccc2OC)C(c2ccc(CC)cc2)N3)cc1 (stereo not given)	-	-	37	-	-	-	-	-
Fc1ccccc1CN1CCN(c2ncccn2)CC1	-	-	25.6	-	-	-	-	121.2
O=C(O)c1cccc2c1Cc1cc([N+](=O)[O-])ccc1-2	.	.	15.4	-	-	.	-	-
Cc1c(NS(=O)(=O)c2cc(C(=O)N3CCCC(C)C3)ccc2Cl)c(=O)n(-c2ccccc2)n1C (stereo not given)	.	-	-	-	-	-	.	.
O=C(NC(Cc1cn(Cc2ccccc2)cn1)C(=O)O)OCC1c2ccccc2-c2ccccc21 (stereo not given)	.	.	-	.	-	.	.	.
O=C(NCCCO)C(=O)NCC1OCCCN1S(=O)(=O)c1cccs1 (stereo not given)	-	-	16	-	-	-	0.9	-
COc1ccc(Cl)cc1S(=O)(=O)N1CCN=C1C	-	-	24.1	-	-	-	-	-
CN(Cc1nc(-c2ccccc2)no1)C(=O)c1ccco1	-	-	16	-	-	-	-	-
Cc1ccc(S(=O)(=O)Nc2ccc(-c3nc4ccc(C)cc4s3)cc2)cc1	-	-	-	-	-	-	.	.
C(=C\c1ccccc1)/CN1CCN(C(c2cccs2)c2nnnn2-c2ccc3c(c2)OCCO3)CC1 (stereo not given)	.	.	-	.	-	.	.	.
Cc1ccccc1-n1c(=O)cc(N2CCN(C(=O)c3ccco3)CC2)[nH]c1=O	-	-	24.2	-	-	-	-	-
CC(C)(C)Nc1nc2ccc([N+](=O)[O-])cc2o1	-	-	15	-	-	-	-	-
CCOC(=O)Cc1csc(NC(=O)c2sc3nc4ccc(CC)cc4cc3c2N)n1	-	-	-	-	-	-	.	.
Cc1ccnc(NC(=O)c2cccc(NC(=O)CC3SC(N4CCCCC4)=NC3=O)c2)c1 (stereo not given)	.	-	15	-	-	-	-	-
CN(c1ccccc1)S(=O)(=O)c1cccc(NC(=O)c2cccc(C#N)c2)c1	.	-	-	-	-	-	.	.
O=[N+]([O-])c1ccc(Cl)c(CN2CCN(c3ncccn3)CC2)c1	-	-	-	-	-	-	.	.
O=C(/C=C/c1ccco1)OCC1CCCN2CCCCC12 (stereo not given)	-	-	-	-	-	-	.	.
CCOC(=O)C1CCN(Cc2cnc(NC(=O)OC)s2)CC1	-	-	16	-	-	-	-	23
CN1CCN(Cc2coc3c(Cl)cc(Cl)cc3c2=O)CC1	-	-	-	-	-	-	.	.
CN1CCC(CC(C(=O)N2CCCC2)(c2ccccc2)c2ccccc2)C1 (stereo not given)	.	.	-	-	-	.	.	.
